Measured values: PubChem BioAssay AID1259343 (VanderVen Lab, College of Veterinary Medicine, Cornell …, 2017)
Out of some 6,200 compounds screened, about 2,900 (47%) were called active. No stated cut-off is given here; in the data, active means inhibition above about 50%; inactive means the rest. The set was probably picked from earlier hits. The list shows a part of the results.

Assay: Mycobacterium tuberculosis growth inhibition, primary screen (AID 1259343)
Conditions: inhibition: at 10 µM, active compounds read high; outcome: 10 uM
In the case of `COC(=O)c1ccc(NC(=O)N2CCCC(C(=O)c3sccc3C)C2)cc1` (stereo unspecified), the inhibition is reported as -5.44% (inactive). With `NC(=O)c1ccc2nc(-c3ccc(Oc4ccc(Cl)cc4)cc3)[nH]c2c1` the inhibition was 64.4% (active). With `O=C(c1ccco1)N1CCCC2(CCCCC2)C1` the inhibition was -18% (inactive). With `O=C(CCc1ccccc1)C1CCCN(Cc2nc(-c3ccc(Cl)cc3)no2)C1` (stereo unspecified) the inhibition was 73.2% (active). In the case of `c1ccc2oc(CN3CCC(c4nc5ccccc5s4)CC3)nc2c1`, the inhibition is reported as -16% (inactive). For `O=C(c1ccc(-c2ccccc2)cc1)C1CCCN(C(=O)c2ccsc2)C1` (stereo unspecified), the inhibition was 74.6% (active). In the case of `O=c1cnnc(SCc2ccc(C(F)(F)F)cc2)[nH]1`, the inhibition is reported as 84.2% (active). In the case of `S=c1nc[nH]c2c1nnn2Cc1ccc(Cl)cc1`, the inhibition is reported as 78.3% (active). In the case of `COc1cc(NC(=O)c2ccc3c(c2)NC(=O)C(C)S3)cc(OC)c1` (stereo unspecified), the inhibition is reported as 31.5% (inactive). With `Clc1ccc(Nc2nccc3c2ncn3Cc2ccccc2)cc1` the inhibition was 57.3% (active). With `OCC1CCCN(c2ncnc3sc4c(c23)CCCC4)C1` (stereo unspecified) the inhibition was 20.6% (inactive). With `COc1cc(C=Nc2ccc(I)cc2)cc(OC)c1OC` the inhibition was 75.7% (active). In the case of `Fc1ccccc1Cc1noc(CN2CCN(c3cccc(C(F)(F)F)c3)CC2)n1`, the inhibition is reported as 34.2% (inactive). For `CCCCn1c(=O)[nH]c(=O)c2c1nc(COC(=O)C1CC1)n2C`, the inhibition was 12.4% (inactive). For `CCN(C(=O)c1cc(C)c(-c2ccc(F)cc2)s1)C1CCC1`, the inhibition was 24.1% (inactive). With `CCCc1cc(=O)[nH]c(-n2nc(C)cc2NC(=O)C(CC)c2ccccc2)n1` (stereo unspecified) the inhibition was 102% (active). In the case of `Oc1c(N=Nc2ccc3c(c2)OCCO3)sc2ccccc12`, the inhibition is reported as 38.8% (inactive). With `COCCNC(=O)Cc1cc(-c2cc3ccccc3o2)on1` the inhibition was 34.7% (inactive). For `COC(=O)C1C(c2ccccc2)C2(c3ccccc3)C(C)(C)C12C(=O)OC` (stereo unspecified), the inhibition was 10.3% (inactive). For `CC1(C)C(=O)C=C[C@@]2(C)C1C[C@@H](O)[C@]1(C)C2CC[C@@]2(C)[C@H](c3ccoc3)OC(=O)[C@H]3O[C@]321` (stereo partly specified), the inhibition was 67% (active). For `O=C1NC(=S)SC1=Cc1c(F)cccc1F`, the inhibition was 74.2% (active). In the case of `Cc1ccc(Cl)c2sc(NCCN(C)C)nc12`, the inhibition is reported as 36.2% (inactive). With `O=c1[nH]c(=S)[nH]nc1-c1ccc2c(c1)OCCO2` the inhibition was 36.5% (inactive). For `CCCc1cc(=O)[nH]c(-n2nc(C)cc2C)n1`, the inhibition was 6.1% (inactive). In the case of `c1ccc2c(c1)CN1CCCC1=N2`, the inhibition is reported as 101% (active). For `CC(C)c1cc(=O)[nH]c(-n2nc(-c3cccs3)cc2NC(=O)COc2ccccc2F)n1`, the inhibition was 100% (active). With `O=c1c(Cl)c(N2CCN(c3ccccc3)CC2)cnn1Cc1ccccc1Cl` the inhibition was 17.9% (inactive). For `CC1Cc2cc(-c3cc(CO)no3)ccc2O1` (stereo unspecified), the inhibition was -11.9% (inactive). In the case of `NC(=O)c1cc2c(cc1-c1cccc(C(F)(F)F)c1)OCO2`, the inhibition is reported as 22.9% (inactive). With `c1ccc(-c2noc(N3CCCCC3)c2CNCc2ccc3c(c2)OCO3)cc1` the inhibition was 83.5% (active). For `COc1ccc(NC(=O)C(C)n2cccn2)cc1Cl` (stereo unspecified), the inhibition was 8.88% (inactive).
